Measurements: paper PMC8384837, “Expanding the binding specificity for RNA recognition by a PUF domain”

How the values were obtained:
Assay in all cases: yeast three-hybrid, YBZ-1, SC-Leu-His + 0.5 mM 3-AT, 4 days
Settings in all cases: tags: N-Gal4 AD-HA kept; label: inside an RPR1-promoter hybrid RNA with tandem MS2 sites; ssRNA
PUM1 PUF domain R4-SRS = PUM1 PUF domain R4-SRS (Homo sapiens, UniProt Q14671 828-1176, N971S;H972R;Q975S)
Outline: (§1)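 Pumilio-1 PUF domain libraries, randomized at the three base-contacting residues of each repeat, were co-expressed with matching RNA elements from a centromeric plasmid in strain YBZ-1, which carries a LexA–MS2 coat fusion and a HIS3 reporter. Transformants grew for four days on SC-Leu (input) or on SC-Leu-His + 0.5 mM 3-AT (selection), and the repeat regions were PCR-amplified and Illumina-sequenced. The interaction score is the log change in variant frequency from input to selection. That logarithm is base 2, with a pseudocount of 1 where a variant was absent.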

PUM1 PUF domain R2-RRV = PUM1 PUF domain R2-RRV (Homo sapiens, UniProt Q14671 828-1176, N899R;Y900R;Q903V)
Outline: as §1

PUM1 PUF domain R4-DRI = PUM1 PUF domain R4-DRI (Homo sapiens, UniProt Q14671 828-1176, N971D;H972R;Q975I)
Outline: as §1

PUM1 PUF domain R3-SSQ = PUM1 PUF domain R3-SSQ (Homo sapiens, UniProt Q14671 828-1176, C935S;R936S)
Outline: as §1

PUM1 PUF domain R3-VCI = PUM1 PUF domain R3-VCI (Homo sapiens, UniProt Q14671 828-1176, C935V;R936C;Q939I)
Outline: as §1

PUM1 PUF domain R3-LRL = PUM1 PUF domain R3-LRL (Homo sapiens, UniProt Q14671 828-1176, C935L;Q939L)
Outline: as §1

PUM1 PUF domain R1-KYV = PUM1 PUF domain R1-KYV (Homo sapiens, UniProt Q14671 828-1176, S863K;R864Y;Q867V)
Outline: as §1

PUM1 PUF domain R5-KNL = PUM1 PUF domain R5-KNL (Homo sapiens, UniProt Q14671 828-1176, C1007K;R1008N;Q1011L)
Outline: as §1

PUM1 PUF domain R5-RCD = PUM1 PUF domain R5-RCD (Homo sapiens, UniProt Q14671 828-1176, C1007R;R1008C;Q1011D)
Outline: as §1

PUM1 PUF domain R5-KRA = PUM1 PUF domain R5-KRA (Homo sapiens, UniProt Q14671 828-1176, C1007K;Q1011A)
Outline: as §1

## GGCUAGAACUAGUGGAUCCCCCGGCGCCCGGCGGCUCGAGCCCGGGUAAGUGUAUAUAGUCUGCAUGCCGCCGGGCGCCAUGCCUGCAGGUCGACUCUAGAAAACAUG
PUM1 PUF domain R4-SRS
  binding signal: 0.95 log2 enrichment (interaction score)

## GGCUAGAACUAGUGGAUCCCCCGGCGCCCGGCGGCUCGAGCCCGGGUAAGUGUAAAGAGUCUGCAUGCCGCCGGGCGCCAUGCCUGCAGGUCGACUCUAGAAAACAUG
PUM1 PUF domain R2-RRV
  binding signal: 2.5 log2 enrichment (interaction score)

## GGCUAGAACUAGUGGAUCCCCCGGCGCCCGGCGGCUCGAGCCCGGGUAAGUGUAAAUAGUCUGCAUGCCGCCGGGCGCCAUGCCUGCAGGUCGACUCUAGAAAACAUG
PUM1 PUF domain R4-DRI
  binding signal: 5.23 log2 enrichment (interaction score)
PUM1 PUF domain R4-SRS
  binding signal: 3.11 log2 enrichment (interaction score)
PUM1 PUF domain R3-SSQ
  binding signal: 2.66 log2 enrichment (interaction score)
PUM1 PUF domain R3-VCI
  binding signal: 2.74 log2 enrichment (interaction score)

## GGCUAGAACUAGUGGAUCCCCCGGCGCCCGGCGGCUCGAGCCCGGGUAAGUGUAAGUAGUCUGCAUGCCGCCGGGCGCCAUGCCUGCAGGUCGACUCUAGAAAACAUG
PUM1 PUF domain R3-LRL
  binding signal: 2.89 log2 enrichment (interaction score)

## GGCUAGAACUAGUGGAUCCCCCGGCGCCCGGCGGCUCGAGCCCGGGUAAGUGUAAAUUGUCUGCAUGCCGCCGGGCGCCAUGCCUGCAGGUCGACUCUAGAAAACAUG
PUM1 PUF domain R1-KYV
  binding signal: 2.06 log2 enrichment (interaction score)

## GGCUAGAACUAGUGGAUCCCCCGGCGCCCGGCGGCUCGAGCCCGGGUAAGUGUCAAUAGUCUGCAUGCCGCCGGGCGCCAUGCCUGCAGGUCGACUCUAGAAAACAUG
PUM1 PUF domain R5-KNL
  binding signal: 4.73 log2 enrichment (interaction score)
PUM1 PUF domain R5-RCD
  binding signal: 3.7 log2 enrichment (interaction score)
PUM1 PUF domain R5-KRA
  binding signal: 2.92 log2 enrichment (interaction score)

## GGCUAGAACUAGUGGAUCCCCCGGCGCCCGGCGGCUCGAGCCCGGGUAAGUGUACAUAGUCUGCAUGCCGCCGGGCGCCAUGCCUGCAGGUCGACUCUAGAAAACAUG
PUM1 PUF domain R4-SRS
  binding signal: 1.59 log2 enrichment (interaction score)

## GGCUAGAACUAGUGGAUCCCCCGGCGCCCGGCGGCUCGAGCCCGGGUAAGUGUAAUUAGUCUGCAUGCCGCCGGGCGCCAUGCCUGCAGGUCGACUCUAGAAAACAUG
PUM1 PUF domain R3-LRL
  binding signal: 0.28 log2 enrichment (interaction score)

## GGCUAGAACUAGUGGAUCCCCCGGCGCCCGGCGGCUCGAGCCCGGGUAAGUGUUAAUAGUCUGCAUGCCGCCGGGCGCCAUGCCUGCAGGUCGACUCUAGAAAACAUG
PUM1 PUF domain R5-RCD
  binding signal: 2.68 log2 enrichment (interaction score)
PUM1 PUF domain R5-KRA
  binding signal: 0.81 log2 enrichment (interaction score)
